# In the supplement of paper PMC6992640:
# ± gives the standard deviation of the averaged measurements.
# Legend:
# [1] = system: HCI03 (cells of an ER-positive luminal breast cancer xenograft); assay: cell viability (% of vehicle); higher = less cytotoxic; settings: 10 µM; 72 h
# [2] = system: HCI09 (cells of a triple-negative luminal androgen receptor type breast cancer xenograft); assay: as above; settings: 10 µM; 72 h
# [3] = system: HCI11 (cells of an ER-positive luminal breast cancer xenograft); assay: as above; settings: 10 µM; 72 h
# [4] = system: HCI13 (cells of an ER-positive luminal breast cancer xenograft); assay: as above; settings: 10 µM; 72 h
# [5] = system: WHIM2 (cells of a triple-negative basal-like breast cancer xenograft); assay: as above; settings: 10 µM; 72 h
# [6] = system: HCI01 (cells of a triple-negative basal-like breast cancer xenograft); assay: as above; settings: 10 µM; 72 h
# [7] = system: HCI16 (cells of a triple-negative basal-like breast cancer xenograft); assay: as above; settings: 10 µM; 72 h
# [8] = system: UCD52 (cells of a triple-negative basal-like breast cancer xenograft); assay: as above; settings: 10 µM; 72 h
# [9] = system: WHIM30 (cells of a triple-negative basal-like breast cancer xenograft); assay: as above; settings: 10 µM; 72 h
# [10] = system: HCI01; assay: cell viability of combination (% of vehicle); higher = less cytotoxic; settings: 1 µM; 72 h; partner dose: 10 nM
# Method: (§1)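 PDX cells were treated for 72 h with each drug at 1 µM plus carfilzomib (10 nM; 100 nM for WHIM2). Luciferase viability is expressed as percent of vehicle.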
# [11] = system: UCD52; assay: as above; settings: 1 µM; 72 h; partner dose: 10 nM
# Method: as §1
compound,measurement,setting,value
C#Cc1cccc(Nc2ncnc3cc(OC)c(OCCCCCCC(=O)NO)cc23)c1,cell viability,[1],105
same,cell viability,[2],22.1 ± 10
same,cell viability,[3],4.55
same,cell viability,[4],77.52 ± 0.49
same,cell viability,[5],44.4 ± 5
Nc1nc(NC2CC2)c2ncn(C3C=CC(CO)C3)c2n1 (stereo unspecified) [Abacavir],cell viability,[6],173 ± 35
same,cell viability,[3],118
same,cell viability,[4],193 ± 30
same,cell viability,[7],121
same,cell viability,[5],179 ± 28
CC(=O)OCC(=O)C1CCC2C3CCC4=CC(=O)CCC4(C)C3CCC12C (stereo unspecified) [Deoxycorticosterone acetate],cell viability,[1],132
same,cell viability,[2],95.7 ± 46
same,cell viability,[3],112
same,cell viability,[4],141 ± 23
same,cell viability,[7],135
same,cell viability,[8],139 ± 19
same,cell viability,[5],140 ± 10
same,cell viability,[9],164 ± 12
O=c1oc2cc(O)ccc2s1 [Tioxolone],cell viability,[6],115.5 ± 0.72
same,cell viability,[2],87.9 ± 13
same,cell viability,[3],96.8
same,cell viability,[4],85.9 ± 17
same,cell viability,[7],172
same,cell viability,[8],109.1 ± 0.84
same,cell viability,[5],129 ± 28
same,cell viability,[9],145 ± 30
CCCc1nc(C(C)(C)O)c(C(=O)OCc2oc(=O)oc2C)n1Cc1ccc(-c2ccccc2-c2nn[nH]n2)cc1 [Olmesartan medoxomil],cell viability,[1],150
same,cell viability,[2],110 ± 1.2
same,cell viability,[3],162
same,cell viability,[4],128 ± 2.5
same,cell viability,[7],182
same,cell viability,[8],168 ± 28
same,cell viability,[5],105 ± 20
same,cell viability,[9],177 ± 30
O=C(Nc1nc2cccc(-c3ccc(CN4CCS(=O)(=O)CC4)cc3)n2n1)C1CC1,cell viability,[2],186 ± 51
same,cell viability,[9],147 ± 9.8
O=c1c(-c2ccc(O)cc2)coc2cc(O)cc(O)c12 [Genistein],cell viability,[1],160
same,cell viability,[3],129
same,cell viability,[7],183
same,cell viability,[8],189 ± 34
same,cell viability,[5],121 ± 5.2
COc1ccc(C=CC(=O)Nc2ccccc2C(=O)O)cc1OC [Tranilast],cell viability,[3],87.9
same,cell viability,[7],108
same,cell viability,[8],116 ± 8.9
COc1ccc(C[C@H](N)C(=O)N[C@@H]2[C@H](O)[C@H](n3cnc4c(N(C)C)ncnc43)O[C@@H]2CO)cc1.Cl.Cl [Puromycin dihydrochloride] + CC(C)C[C@H](NC(=O)[C@H](CCc1ccccc1)NC(=O)CN1CCOCC1)C(=O)N[C@@H](Cc1ccccc1)C(=O)N[C@@H](CC(C)C)C(=O)[C@@]1(C)CO1 [Carfilzomib],cell viability of combination,[10],76.4
same,cell viability of combination,[11],13.8
CC(C=CC1=C(C)CCCC1(C)C)=CC=CC(C)=CC(=O)O [Tretinoin (Aberela)],cell viability,[1],143
same,cell viability,[3],149
same,cell viability,[4],146 ± 12
same,cell viability,[7],175
same,cell viability,[5],58.5 ± 19
Cc1[nH]c2ccccc2c1CCNCc1ccc(C=CC(=O)NO)cc1 [Panobinostat (LBH589)],cell viability,[1],130
same,cell viability,[2],68.3 ± 34
same,cell viability,[4],45 ± 8.7
same,cell viability,[5],36.5 ± 3
COc1ncc(-c2ccc3nccc(-c4ccnnc4)c3c2)cc1NS(=O)(=O)c1ccc(F)cc1F + CC(C)C[C@H](NC(=O)[C@H](CCc1ccccc1)NC(=O)CN1CCOCC1)C(=O)N[C@@H](Cc1ccccc1)C(=O)N[C@@H](CC(C)C)C(=O)[C@@]1(C)CO1 [Carfilzomib],cell viability of combination,[10],37.6
same,cell viability of combination,[11],17.6
c1cn2cc(-c3ccc4cn[nH]c4c3)nc(Nc3ccc(N4CCOCC4)cc3)c2n1,cell viability,[3],125
same,cell viability,[7],86.2
Cl.Fc1ccc(C2CCNCC2COc2ccc3c(c2)OCO3)cc1 (stereo unspecified) [Paroxetine HCl] + CC(C)C[C@H](NC(=O)[C@H](CCc1ccccc1)NC(=O)CN1CCOCC1)C(=O)N[C@@H](Cc1ccccc1)C(=O)N[C@@H](CC(C)C)C(=O)[C@@]1(C)CO1 [Carfilzomib],cell viability of combination,[10],90.8
same,cell viability of combination,[11],54.7
Clc1ccc(COC(Cn2ccnc2)c2ccc(Cl)cc2Cl)c(Cl)c1.O=[N+]([O-])O (stereo unspecified) [Miconazole Nitrate] + CC(C)C[C@H](NC(=O)[C@H](CCc1ccccc1)NC(=O)CN1CCOCC1)C(=O)N[C@@H](Cc1ccccc1)C(=O)N[C@@H](CC(C)C)C(=O)[C@@]1(C)CO1 [Carfilzomib],cell viability of combination,[10],87.1
same,cell viability of combination,[11],59.3
CCCCc1nc2cc(C=CC(=O)NO)ccc2n1CCN(CC)CC [Pracinostat (SB939)],cell viability,[2],56.2 ± 49
same,cell viability,[3],6.31
same,cell viability,[4],88.1 ± 21
same,cell viability,[5],64.9 ± 4.9
COc1cccc(-c2ccc(NC(=O)C3=C(C(=O)O)CCC3)c(F)c2)c1 [Vidofludimus],cell viability,[3],99.5
O=C(O)c1cc(O)c(O)c(O)c1 [Gallic acid] + CC(C)C[C@H](NC(=O)[C@H](CCc1ccccc1)NC(=O)CN1CCOCC1)C(=O)N[C@@H](Cc1ccccc1)C(=O)N[C@@H](CC(C)C)C(=O)[C@@]1(C)CO1 [Carfilzomib],cell viability of combination,[10],74.5
same,cell viability of combination,[11],60.9
C=C1C(=CC=C2CCCC3(C)C2CCC3C(C)CCCC(C)C)CC(O)CC1O (stereo unspecified) [Alfacalcidol] + CC(C)C[C@H](NC(=O)[C@H](CCc1ccccc1)NC(=O)CN1CCOCC1)C(=O)N[C@@H](Cc1ccccc1)C(=O)N[C@@H](CC(C)C)C(=O)[C@@]1(C)CO1 [Carfilzomib],cell viability of combination,[10],55.4
same,cell viability of combination,[11],41
Br.Cc1ccc(Sc2ccccc2N2CCNCC2)c(C)c1 + CC(C)C[C@H](NC(=O)[C@H](CCc1ccccc1)NC(=O)CN1CCOCC1)C(=O)N[C@@H](Cc1ccccc1)C(=O)N[C@@H](CC(C)C)C(=O)[C@@]1(C)CO1 [Carfilzomib],cell viability of combination,[10],98.3
same,cell viability of combination,[11],50.8
Cc1nc(-c2ccc(OCC(C)C)c(C#N)c2)sc1C(=O)O [Febuxostat],cell viability,[7],191
Cn1nnc(-c2ccc(-c3ccc(N4CC(CO)OC4=O)cc3F)cn2)n1 (stereo unspecified) [Tedizolid],cell viability,[3],107
same,cell viability,[7],170
same,cell viability,[5],157 ± 57
CC(O)=C(C#N)C(=O)Nc1ccc(C(F)(F)F)cc1 [Teriflunomide],cell viability,[3],162
same,cell viability,[4],196 ± 48
same,cell viability,[7],200
